# Values joined by “and” are separate entries in the source; they are usually repeats but may differ in a detail not shown here. Identical values can stand only once. Screen size: about 220,000 compounds; about 910 (0.41%) were called active. The sample holds actives, similar compounds and a random draw of the others, so the mix is not that of the screen.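 How the source made its calls: active means primary inhibition above the hit cutoff, then over 50% inhibition at one or more dose response concentrations (cut at about 23% in these data, passing the limit was not always enough); inconclusive means conflicting primary data, or primary hits not chosen for dose response; inactive means low primary inhibition, or under 50% at every dose.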 Measured potencies and affinities stand elsewhere. Where a structure was tested more than once in an assay, its records may differ in their call.
# Target: Aminopeptidase N (Plasmodium falciparum (isolate 3D7)) (UniProt O96935)
# Sequence (O96935 whole entry, looked up): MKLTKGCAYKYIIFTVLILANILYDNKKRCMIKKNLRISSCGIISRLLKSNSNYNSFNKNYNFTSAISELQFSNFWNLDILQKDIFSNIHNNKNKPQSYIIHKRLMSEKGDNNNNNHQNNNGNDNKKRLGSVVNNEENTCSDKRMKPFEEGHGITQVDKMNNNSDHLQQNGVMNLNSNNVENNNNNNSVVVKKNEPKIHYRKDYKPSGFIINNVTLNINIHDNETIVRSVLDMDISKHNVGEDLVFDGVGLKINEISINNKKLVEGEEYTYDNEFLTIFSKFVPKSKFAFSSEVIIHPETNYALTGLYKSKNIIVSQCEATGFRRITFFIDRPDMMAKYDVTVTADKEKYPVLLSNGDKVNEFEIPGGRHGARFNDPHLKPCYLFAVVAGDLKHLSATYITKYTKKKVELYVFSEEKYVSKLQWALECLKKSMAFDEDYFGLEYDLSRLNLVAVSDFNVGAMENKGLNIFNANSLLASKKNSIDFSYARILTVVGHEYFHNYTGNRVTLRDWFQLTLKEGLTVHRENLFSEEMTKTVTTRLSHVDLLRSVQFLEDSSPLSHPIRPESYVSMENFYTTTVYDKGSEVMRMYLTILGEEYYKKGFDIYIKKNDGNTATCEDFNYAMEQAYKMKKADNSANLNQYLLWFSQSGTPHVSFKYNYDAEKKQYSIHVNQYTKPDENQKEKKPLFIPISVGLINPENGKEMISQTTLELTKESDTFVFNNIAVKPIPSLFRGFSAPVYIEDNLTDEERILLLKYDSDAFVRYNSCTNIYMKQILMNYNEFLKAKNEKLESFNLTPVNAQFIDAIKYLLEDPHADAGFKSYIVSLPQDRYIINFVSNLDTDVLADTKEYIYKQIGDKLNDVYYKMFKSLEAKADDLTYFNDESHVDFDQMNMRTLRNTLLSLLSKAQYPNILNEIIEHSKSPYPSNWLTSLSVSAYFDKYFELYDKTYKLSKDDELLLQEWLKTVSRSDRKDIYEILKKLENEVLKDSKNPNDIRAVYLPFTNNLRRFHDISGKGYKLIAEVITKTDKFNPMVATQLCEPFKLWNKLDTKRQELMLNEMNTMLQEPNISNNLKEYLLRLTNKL
# Test: malaria alanyl aminopeptidase activity blockers – biochemical, fluorogenic H-Leu-NHMec substrate, 1536-well (AID 1445);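 further: plate controls were DMSO full reaction for no effect and no enzyme background for full effect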
# Details: recombinant M1AAP, H-Leu-NHMec fluorogenic kinetic assay; at 30 µM; stronger effect = higher value
row,Structure (SMILES),inhibition
1,CC(C)CNC(=O)c1c(N)n(Cc2ccco2)c2nc3ccccc3nc12,13% (inactive)
2,CC(=NCCN1CCOCC1)c1c(O)n(C2CCCCC2)c(=O)[nH]c1=O,-4.11% (inactive)
3,Cc1cccc(N2CCc3c2nc2ccccc2c3N)c1,25.6% (active) and 6.14% (inactive)
4,CC(=NCCN1CCCCC1)c1c(O)n(Cc2ccccc2)c(=O)[nH]c1=O,11.5% (inactive)
5,CC(C)OC(=O)c1c(N)n(Cc2ccco2)c2nc3ccccc3nc12,26.7% (active)
6,c1ccc(C2=NP(N3CCOCC3)(N3CCOCC3)=NC(N3CCOCC3)=N2)cc1,-3.04% (inactive)
7,Cc1ccc(S(=O)(=O)N2CCCCC2)cc1NC(=O)CN1CC=C(c2ccccc2)CC1,5.04% (inactive)
8,Cc1sc2nc(COC(=O)Cc3ccccc3)[nH]c(=O)c2c1C,13.2% (inactive)
9,CC(C)(C)OC(=O)c1c(N)n(Cc2ccco2)c2nc3ccccc3nc12,8.25% (inactive)
10,COC(=O)c1c(N)n(Cc2ccc(OC)cc2)c2nc3ccccc3nc12,13.7% (inactive)
11,COCCOC(=O)c1c(N)n(Cc2ccccc2)c2nc3ccccc3nc12,25% (active)
12,CCOC(=O)C(O)(c1ccc(N=c2ccccn2C)cc1)C(F)(F)F (stereo not given),6.08% (inactive)
13,COc1ccc2c(c1)c(C(=O)O)c(C)n2C(C)C,1.69% (inactive)
14,CCC(=NCCc1c[nH]c2ccccc12)c1c(O)n(-c2ccc(C)cc2)c(=O)[nH]c1=O,1.85% (inactive)
15,CCOC(=O)C(O)(c1cn(C)c2ccccc12)C(F)(F)F (stereo not given),25.5% (active)
16,c1ccc2sc(NC3=NCCN3)nc2c1,6.67% (inactive)
17,C=CCNC(=O)c1c(N)n(Cc2ccco2)c2nc3ccccc3nc12,24.2% (active)
18,CCCCn1c(O)c(C(C)=NCc2ccc3c(c2)OCO3)c(=O)[nH]c1=O,-11.8% (inactive)
19,CC1CN=C(Nc2ccccc2)S1 (stereo not given),4.63% (inactive)
20,CCC(=NCC1CCCO1)c1c(O)n(-c2ccccc2C)c(=O)[nH]c1=O (stereo not given),6.89% (inactive)

row,Structure (SMILES),inhibition
1,Cc1cccc(-n2c(-c3cccs3)nc3ccccc3c2=O)c1,4.14% (inactive)
2,CCOC(=O)c1nc2ccccc2c(=O)n1-c1cccc(C)c1,0.05% (inactive)
3,CC1(C)CN=C(Nc2nc3ccccc3s2)S1,26.9% (active)
4,CC1(C)CN=C(Nc2ccccc2C(F)(F)F)S1,2.41% (inactive)
5,CC1CN=C(Nc2ccc(F)c(Cl)c2)S1 (stereo not given),-0.44% (inactive)
6,CCCNC(=O)c1c(N)n(Cc2ccco2)c2nc3ccccc3nc12,19.9% (inactive)
7,CCCCOCCCn1c(N)c(C(=O)OCCOC)c2nc3ccccc3nc21,19.1% (inactive)
8,O=c1[nH]c(=O)n(Cc2ccco2)c(O)c1C=NC1CC1,2.96% (inactive)
9,CCOC(=O)c1c(N)n(Cc2ccc(OC)cc2)c2nc3ccccc3nc12,13.6% (inactive)
10,O=C1Nc2ccccc2C1Cc1nc2ccccc2c(=O)n1-c1ccccc1 (stereo not given),-1.31% (inactive)
11,COCCCn1c(N)c(C(=O)OCCOC)c2nc3ccccc3nc21,27.6% (active)
12,CCC(=O)N1N=C2C3CCN(CC3)C2C1c1ccccc1 (stereo not given),0.59% (inactive)
13,COc1cc2c(C(=O)N3CCN(C)CC3)c(C)n(C)c2cc1Br,0.34% (inactive)
14,CCCCn1c(N)c(C(=O)OCCOC)c2nc3ccccc3nc21,17.7% (inactive)
15,CCC(=NCc1ccco1)c1c(O)[nH]c(=O)[nH]c1=O,14.4% (inactive)
16,O=C(C1CCC(=O)N1Cc1ccccc1Cl)N1CCC2(CC1)OCCO2 (stereo not given),4.98% (inactive)
17,COCC(C)OC(=O)c1c(N)n(Cc2ccco2)c2nc3ccccc3nc12 (stereo not given),17.3% (inactive)
18,CC(=O)c1cccc(NC2=NCC(C)S2)c1 (stereo not given),24.8% (active)
19,COC(=O)C(O)(c1cn(C)c2ccccc12)C(F)(F)F (stereo not given),-1.11% (inactive)
20,Cc1ccc(-n2c(O)c(C=Nc3ccc(S(=O)(=O)N(C)C)cc3)c(=O)[nH]c2=O)cc1,13.7% (inactive)

# — PubChem BioAssay AID1445 (SRMLSC, 2008)
